# Many of the other results were omitted from the sample, so hits are more common in it than they were.
# CD40 NFkB inh: CD40 pathway inhibition in BL2 cells; inhibition, % at 10 µM; BL2 NF-kB luciferase reporter, CD40L-induced, 4 h; hit rate 0.94% among 83,000;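 active = mean inhibition of at least 50% with a set share of replicates also reaching that level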;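 note: 0% = neutral control wells and 100% = IKK inhibitor VII at 50 µM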
# * hit, by the source's call; ! = not active in a repeat; [ ] = another dose, or the depositor's remark.
SMILES,CD40 NFkB inh
N#C[C@H]1[C@H](c2ccc(C#CC3CCCC3)cc2)[C@H](CO)N1C(=O)Nc1ccc(F)cc1,10.2
C/C=C/c1ccccc1[C@@H]1[C@H](C#N)N(C(=O)Cc2ccccn2)[C@H]1CO,-4.1[25 µM]
CC12C=CC(=O)C=C1CCC1C3CCC(O)(C(=O)CO)C3(C)CC(O)C12F (stereo not given),27.9
C/C=C/c1ccccc1[C@@H]1[C@H](C#N)N(C(=O)CN2CCOCC2)[C@H]1CO,-11.5[25 µM]
COc1ccccc1NC(=S)NN=C(C)c1ccccn1,90.3*
N#C[C@@H]1[C@@H](c2ccc(-c3cncnc3)cc2)[C@H](CO)N1C(=O)C1CCC1,-11.3[25 µM]
N#C[C@H]1[C@H](c2ccc(C#CC3CCCCC3)cc2)[C@@H](CO)N1C(=O)Nc1ccc(F)cc1,63.4*[25 µM]
CC(C)(C)n1ncc2c(=O)n(CC(=O)NCc3ccc(F)cc3)cnc21,6.8
COCC(=O)Nc1ccc2c(c1)C(=O)N(C)C[C@@H](OC)[C@H](C)CN(C(=O)c1ccncc1)[C@H](C)CO2,-9.7[25 µM]
c1ccc(-c2nc(NCc3ccco3)c3ccccc3n2)nc1,53.0*
COc1cc(OC)cc(C(=O)OCC(=O)c2cc(C)n(CC3CCCO3)c2C)c1 (stereo not given),-26.8
C[C@H](CO)N1C[C@H](C)[C@H](CN(C)Cc2ccc(O)cc2)OCc2cn(nn2)CCCC1=O,-5.6
C[C@H]1CN([C@@H](C)CO)C(=O)c2ccccc2-c2ccccc2CO[C@@H]1CN(C)Cc1cccnc1,-3.5[25 µM]
C[C@@H]1CN([C@H](C)CO)C(=O)CCCn2cc(nn2)CO[C@@H]1CN(C)C(=O)C1CC1,0.8[25 µM]
COc1ccc(OC)c2sc(N(CCCN(C)C)C(=O)CCS(=O)(=O)c3ccccc3)nc12,81.2*
CC(C)[C@H](C)NC(=O)N(C)C[C@@H]1OCc2ccccc2-c2c(n(C)c3ccccc23)C(=O)N([C@H](C)CO)C[C@H]1C,11.7
Cc1ccc(S(=O)(=O)c2c(C)cc(C)nc2N2CCCCC2)cc1,12.8
CC(=O)Nc1ccc([N+](=O)[O-])cn1,-1.7
Cc1ccccc1-c1ccccc1[C@H]1[C@@H](CO)N(C(=O)c2cccc(F)c2)[C@H]1C#N,1.0[25 µM]
C(=NN=C1c2ccccc2-c2ccccc21)c1c[nH]c2ccccc12,-57.6
Fc1ccc(-c2ccc(C3[C@@H]4CN(Cc5cccc(F)c5)C[C@H]3N4)cc2)cc1 (stereo not given in full),-3.8[25 µM]
O=S(=O)(c1cccc2cccnc12)N1CCN(c2ccccc2)CC1,6.1
O=C1N[C@@H](Cc2ccccc2)COCc2cnnn2CC[C@@H]1Cc1ccc(-c2ccccc2)cc1,-3.2[25 µM]
N#C[C@@H]1[C@@H](c2ccccc2-c2ccc(F)cc2)[C@H](CO)N1C(=O)NC1CCCCC1,59.0*[25 µM]
CC1CN(Cc2ccccc2)C(=O)N(c2ccccc2)C1=O (stereo not given),-3.0
SMILES,CD40 NFkB inh
C[C@@H]1CN([C@H](C)CO)C(=O)Cc2cc(NS(C)(=O)=O)ccc2O[C@@H]1CN(C)C(=O)Nc1ccccc1,4.6[25 µM]
O=C(C[C@@H]1CC[C@@H](NC(=O)CN2CCOCC2)[C@@H](CO)O1)NC1CCC1,-3.6[25 µM]
CNC[C@@H]1OCCCC[C@@H](C)Oc2ccc(NC(=O)Nc3ccc(C(F)(F)F)cc3)cc2C(=O)N([C@H](C)CO)C[C@H]1C,2.5
Nc1ccc(-c2cccc3c(=O)cc(N4CCOCC4)oc23)cc1,57.5*[25 µM]
CC(C)[C@H]1C(=O)N[C@@H](c2ccc3c(c2)OCO3)CC=CC[C@@H](C)Oc2ccccc2C(=O)N1C (mixture of isomers),0.8
COc1ccc(C#Cc2ccc([C@@H]3[C@H](CO)N4CCCCN(C(=O)c5ccncc5)C[C@@H]34)cc2)cc1,-18.9[25 µM]
O=C(CCCCC(=O)OC1CCCCC1)OC1CCCCC1,-10.3
O=C(Nc1ccccc1)[C@@H]1[C@@H](CO)[C@@H]2Cn3c(cccc3=O)[C@H]1N2Cc1ccncc1,2.5[25 µM]
COc1ccccc1C(=O)OCC(=O)Nc1ccc(Cl)cn1,48.9*
Cc1ccc(S(=O)(=O)N[C@H]2CC[C@@H](CCn3cc(C4CCCC4)nn3)O[C@@H]2CO)cc1,4.8
Clc1ccccc1/C=C/c1nc(-c2ccccn2)no1,95.6*
COc1ccc2c3c([nH]c2c1)[C@H](CO)N(C(=O)c1ccccn1)CC31CCN(C(=O)C2CCCC2)CC1,-2.2
C[C@H]1CCCCO[C@H](CN(C)S(=O)(=O)c2ccccc2)[C@@H](C)CN([C@@H](C)CO)C(=O)c2cc(NS(=O)(=O)c3ccc(Cl)cc3)ccc2O1,9.4
O=C(Nc1ccc(NC(=O)c2cccs2)cc1)c1ccc2c(c1)OCCO2,3.4
C/C=C/c1ccc([C@H]2[C@@H](CO)N(C(=O)Cc3cccnc3)[C@H]2CNC(C)=O)cc1,1.4
O=C(N[C@H]1CC[C@@H](CCn2cc(C3(O)CCCC3)nn2)O[C@@H]1CO)C1CCCC1,7.1
CO[C@@H](CN(C)Cc1ccc2c(c1)OCO2)[C@@H](C)CN(C(=O)Nc1ccc(F)cc1)[C@H](C)CO,-1.2[25 µM]
S=C(N/N=C1\CCc2ccccc21)NC1CCCCC1,61.9*
O=S(=O)(c1cccc(-c2cn3ccccc3n2)c1)N1CCCCC1,6.8
C[C@@H]1CN([C@H](C)CO)C(=O)c2c(c3ccccc3n2C)-c2ccccc2CO[C@@H]1CN(C)Cc1ccc(C(F)(F)F)cc1,5.7
CCNC(=O)c1cc2c(c(-c3cccc(-c4cc5ccccc5o4)c3)n1)[C@@H](CCO)N(C(=O)NC(C)C)C2,-23.1
C[C@H](CO)N1C[C@H](C)[C@@H](CN(C)C(=O)Nc2cccc(Cl)c2Cl)OCc2ccccc2-c2c(n(C)c3ccccc23)C1=O,34.4[25 µM]
COc1ccccc1-c1ccc(C2[C@@H]3CN(S(=O)(=O)c4ccccc4)C[C@H]2N3)cc1 (stereo not given in full),17.4
Cc1ccc(CNC(=O)CCS(=O)(=O)c2ccc(C)cc2)cc1,1.7
CN1c2ccc(-c3ccc(C#N)cc3)cc2[C@H]2[C@H](CCN2S(=O)(=O)c2cccc(F)c2)[C@@H]1CO,-1.9
SMILES,CD40 NFkB inh
CC(C)NC(=O)N1[C@H](CO)[C@@H](c2ccc(C#CC3CCCCC3)cc2)[C@@H]1C#N,18.8
COc1ccc(CNC(=O)N(C)C[C@@H]2OCc3ccccc3-c3ccccc3C(=O)N([C@@H](C)CO)C[C@H]2C)cc1,-13.9[25 µM]
O=S(=O)(c1ccccc1)N1CC2(C1)[C@H](c1ccccc1)[C@@H](CO)N2CC1CCOCC1,-9.7[25 µM]
O=C1CCC(C(=O)OCC(=O)c2ccccc2)N1 (stereo not given),11.0
C[C@@H]1C[C@H]2[C@@H]3CCC4=CC(=O)C=C[C@]4(C)[C@@]3(F)[C@@H](O)C[C@]2(C)[C@@]1(O)C(=O)COP(=O)(O)O,51.5*
COc1ccccc1NC(=O)c1ccccc1NC(=O)c1ccccn1,0.9
CC(=O)[C@@]1(O)CCC2C3CC[C@H]4C[C@@H](O)CC[C@]4(C)C3CC[C@@]21C (stereo not given in full),-3.9
O=C(NCC[C@@H]1CC[C@@H](NC(=O)c2ccccc2F)[C@@H](CO)O1)c1cnccn1,-5.9[25 µM]
C[C@H](CO)N1C[C@H](C)[C@H](CN(C)C(=O)c2cc(Cl)cc(Cl)c2)OCc2ccccc2-c2c(n(C)c3ccccc23)C1=O,41.7[25 µM]
CO[C@@H]1CN(C)C(=O)c2cc(NC(=O)NC(C)C)ccc2OC[C@@H](C)N(Cc2ccccc2)C[C@H]1C,3.4[25 µM]
O=C(COc1ccccc1)Nc1ccc(Cl)cn1,-57.0
CC(C)CC#Cc1ccc([C@H]2[C@@H](CO)N3C(=O)CN(C(=O)c4ccccn4)C[C@@H]23)cc1,-9.6[25 µM]
C[C@H]1CN([C@@H](C)CO)C(=O)c2c(c3ccccc3n2C)-c2ccccc2CO[C@H]1CN(C)C(=O)Nc1cccc(Cl)c1Cl,22.8[25 µM]
O=C(Nc1ccc(C(F)(F)F)cc1)N1C[C@@H]2N[C@H](C1)C2c1ccc(-c2cccc(F)c2)cc1 (stereo not given in full),69.7*
O=C(C(=Cc1ccccc1)CN1CCCCC1)c1ccccc1,73.5*
NNC(=O)CCN1CCCCC1,6.0
COc1ccc(C#Cc2ccc([C@@H]3[C@H](CO)N4CCCCN(C(=O)Nc5cccc(F)c5)C[C@@H]34)cc2)cc1,67.8*[25 µM]
C/C=C/c1ccc(C2[C@H]3CNC[C@@H]2N3C(=O)Nc2ccc3c(c2)OCO3)cc1 (stereo not given in full),-9.5[25 µM]

# Screening results (PubChem BioAssay)
